Consider 16 compounds from publication PMC5540273 (PLoS ONE, 2017).

The structures appear in SMILES notation.

What all share (conditions): concentration: 1 μM, replicates: in singlicate; n = 1
Assay [1] relates to TNNI3K.
In assay [2] the test system is T1, TRKA.
T1 construct: gene NTRK1

Assay [3] relates to TRKB.
The test system of assay [4] is T2, TRKC.
T2 construct: gene NTRK3

Assay [5] relates to TRPM6.
The test system of assay [6] is TSSK1B.
The subject of assay [7] is TSSK3.
For assay [8], the system named is TTK.
Assay [9] relates to TXK.
For assay [10], the system named is TYK2(JH1domain-catalytic).
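Note: KINOMEscan kinase panel screen.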

With `Nc1ncc(-c2cccnc2)c2scc(-c3ccc4c(c3)CCN4C(=O)Cc3ccccc3)c12` [GSK683281], the “%Inh” value in [1] was found to be 20%; in assay [2], 22%; in assay [3], 0%; in assay [4], 0%; in [5], 40%; in assay [6], 20%. In addition, the “%Inh” value in assay [7] came to 22%; in [8] it was 0%; in assay [9], 10%; in [10] it was 11%.
As to `Cc1ccc(C)c(NC(=O)NC2CCN(c3ccnc(Nc4ccc(F)cc4)n3)C2)c1` (stereo not shown) [GSK1379720], the “%Inh” value was 4% in [1]; 0% in assay [2]; 51% in assay [3]; 65% in assay [4]; 14% in [5]; 0% in assay [6]. For the same compound, the “%Inh” value in assay [7] came out at 15%; in assay [8] it was 13%; in [9], 16%; in [10], 36%.
Regarding `Nc1ncnc2c1nc(-c1ccccc1)n2-c1ccccc1` [SKF-97293], the “%Inh” value in assay [1] was determined as 0%; in assay [2], 37%; in assay [3], 48%; in [4], 36%; in [5], 50%; in assay [6], 2%. Besides, the “%Inh” value in assay [7] came to 22%; in assay [8], 0%; in [9], 15%; in [10] it was 68%.
Turning to `c1ccc(-c2cnc3nccnn23)cc1` [AH20685], the “%Inh” value in assay [1] was determined as 0%; in assay [2], 0%; in [3], 17%; in assay [4], 0%; in assay [5], 29%; in [6] it was 0%. The “%Inh” value came out at 9% in assay [7], 0% in [8], 0% in assay [9] and 0% in [10].
Consider `O=C(Nc1n[nH]c2cc(-c3ccoc3)ccc12)C1CC1` [SB-738481], for which the “%Inh” value was found to be 0% in assay [1]; 30% in assay [2]; 25% in [3]; 49% in assay [4]; 0% in [5]; 0% in [6]. Moreover, the “%Inh” value is reported as 0% in assay [7], 0% in assay [8], 20% in assay [9] and 51% in assay [10].
In the case of `COc1cc(Nc2nccc(-c3c(-c4cccc(NC(=O)c5c(F)cccc5F)c4)nn4ncccc34)n2)cc(OC)c1OC` [GSK327238], the “%Inh” value came out at 55% in assay [1]; 48% in assay [2]; 0% in assay [3]; 0% in assay [4]; 54% in assay [5]; 11% in [6]. For the same compound, the “%Inh” value was 19% in [7], 10% in assay [8], 93.6% in assay [9] and 88% in assay [10].
With `C[C@@H](Oc1cc(-n2cnc3cc(-c4ccnc(NCCS(C)(=O)=O)c4)ccc32)sc1C(N)=O)c1ccccc1Cl` [GSK907232], the “%Inh” value in assay [1] is 31%; in assay [2], 91%; in assay [3] it was 39%; in [4], 30%; in assay [5], 0%; in assay [6], 11%. Further, the “%Inh” value is given as 9% in [7], 0% in assay [8], 28% in assay [9] and 12% in [10].
Take `Cl.Cl.NCC(NC(=O)c1cc(-c2ccccc2)c(-c2ccnc3[nH]ccc23)s1)c1ccccc1` (stereo not shown) [GSK1321561]: the “%Inh” value in assay [1] came out at 18%; in assay [2] it was 58%; in assay [3] it was 26%; in assay [4], 6%; in assay [5], 28%; in [6] it was 0%. The “%Inh” value in assay [7] came to 18%; in assay [8], 0%; in [9] it was 45%; in assay [10], 20%.
`Cl.c1ccc(-c2ccc3c(Nc4ccc5[nH]ccc5c4)ccnc3c2)nc1` [GW440138]: the “%Inh” value in assay [1] worked out at 0%; in [2] it was 0%; in assay [3] it was 9%; in assay [4], 23%; in [5], 0%; in [6], 0%. The “%Inh” value worked out at 5% in [7], 0% in assay [8], 0% in assay [9] and 29% in [10].
On to `COc1cc2c(cc1OCCN1CCNCC1)ncc1c3ccc(C#N)cc3[nH]c21`, for which the “%Inh” value in [1] is 0%; in assay [2], 99.8%; in assay [3], 94.1%; in assay [4], 77%; in assay [5], 100%; in [6], 22%. Also, the “%Inh” value is reported as 15% in assay [7], 0% in [8], 11% in assay [9] and 50% in assay [10].
As for `COc1ccc(-c2coc3ccc(-c4nnc(SCc5ccc(OC)c(C(F)(F)F)c5)o4)cc23)cc1`, the “%Inh” value in assay [1] amounted to 0%; in assay [2], 5%; in assay [3] it was 10%; in assay [4] it was 0%; in [5], 1%; in [6], 0%. In addition, the “%Inh” value in [7] amounted to 0%; in assay [8], 1%; in assay [9], 0%; in assay [10], 27%.
In the case of `Clc1ccc(-c2nn3ncccc3c2-c2ccnc(Nc3ccc4c(c3)OCCO4)n2)cc1` [GW829116], the “%Inh” value in assay [1] is recorded as 0%; in assay [2], 0%; in assay [3], 0%; in [4], 0%; in assay [5], 7%; in [6] it was 0%. Moreover, the “%Inh” value came out at 0% in assay [7], 2% in assay [8], 0% in assay [9] and 0% in assay [10].
Regarding `NCCCC(NC(=O)c1cc(Br)c(-c2ccnc3[nH]ccc23)s1)c1ccccc1.O=C(O)C(F)(F)F.O=C(O)C(F)(F)F` (stereo not shown) [GSK1287544], the “%Inh” value in assay [1] was determined as 0%; in assay [2], 53%; in [3] it was 11%; in assay [4], 17%; in assay [5] it was 16%; in [6], 17%. Moreover, the “%Inh” value came out at 1% in assay [7], 21% in assay [8], 18% in assay [9] and 75% in assay [10].
For the compound `COC(=O)Nc1nc2cc(Oc3ccc(NC(=O)Nc4cc(C(F)(F)F)ccc4F)cn3)ccc2[nH]1.Cl.Cl` [GW681170], the “%Inh” value was 92.9% in assay [1]; 100% in [2]; 97.4% in assay [3]; 97% in assay [4]; 29% in assay [5]; 0% in [6]. In addition, the “%Inh” value in assay [7] was 16%; in [8], 43%; in assay [9], 0%; in assay [10], 14%.
As to `COc1cc(Nc2nccc(N3CCC(NC(=O)Nc4cccc(C(C)=O)c4)C3)n2)cc(OC)c1OC` (stereo not shown) [GSK1379753], the “%Inh” value in assay [1] is 9%; in assay [2] it was 62%; in assay [3], 63%; in assay [4], 92.3%; in assay [5] it was 41%; in assay [6], 6%. Further, the “%Inh” value in assay [7] came to 9%; in assay [8], 21%; in assay [9], 0%; in assay [10], 45%.
With `O=C(Nc1cccc(Oc2ccc3nc(NC(=O)C4CC4)cn3n2)c1)c1ccccc1C(F)(F)F`, the “%Inh” value is recorded as 4% in assay [1]; 0% in [2]; 0% in assay [3]; 0% in assay [4]; 0% in assay [5]; 7% in assay [6]. Also, the “%Inh” value in assay [7] was determined as 0%; in [8] it was 26%; in assay [9] it was 17%; in assay [10] it was 5%.
